Among all 24,000 compounds or so, about 1,200 (5%) were called active. Roughly 2% stayed inconclusive and do not appear here. How the calls were made is not given here. A selection follows. Where only a bound is given, the exact number is not on record here.

This experiment can be described thus: Mycobacterium tuberculosis H37Rv growth inhibition, putative kinase inhibitor library, confirmatory dose response (AID 2842).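 On inhibition: bacteria incubated one week before Alamar blue readout; 0% = bacteria only wells and 100% = bacteria with high antibiotic.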 As to conditions: M. tuberculosis H37Rv growth inhibition; CC50: measured here: Vero cell cytotoxicity; inhibition: stronger effect = higher value.
Take `CC(=O)Nc1ccc(NC(=O)CSc2ccc(-c3ccc(Cl)cc3)nn2)cc1`: the inhibition was 0% (inactive). Regarding `O=C(COc1ccccc1F)NC1CC(=O)N(c2ccc(Cl)cc2)C1` (centres undefined), the inhibition is 7.9% (inactive). Turning to `CCOc1cccc2c1OC(c1cccnc1)N1N=C(c3cccc(O)c3)CC21` (centres undefined), the inhibition is -10.5% (inactive). With `O=C(CC1Nc2cccc3cccc(c23)NC1=O)Nc1ccc(F)cc1` (centres undefined), the inhibition was 27.5% (inactive). Regarding `COc1ccc2nc(NC(=O)c3cc(-c4ccccc4)nc4ccccc34)sc2c1`, the 50% cytotoxic concentration (CC50) is more than 40 µg/mL and the inhibition is 95.1% (inactive). As to `COc1cccc(C(=O)COC(=O)c2cc3cc(Br)cc(OC)c3oc2=O)c1`, the inhibition is -0.935% (inactive).

`CCOC(=O)c1nn(-c2ccc(C)cc2)c(=O)cc1NCc1ccncc1`: the inhibition was -9.72% (inactive).

With `COc1ccc(/C=C2\SC(=S)N(CCC(=O)Nc3nccs3)C2=O)cc1OC`, the inhibition was -4.88% (inactive). Regarding `COc1ccccc1N1C(=O)N(c2cccc([N+](=O)[O-])c2)C2CS(=O)(=O)CC21` (centres undefined), the inhibition is -5.59% (inactive).

With `CCS(=O)(=O)c1ccccc1C(=O)Nc1sc2c(c1C(N)=O)CCC(C)C2` (centres undefined), the inhibition is -17.6% (inactive).

As for `O=C(Nc1ccc(F)cc1)c1cn(Cc2ccccc2)cc2c(=O)n(-c3ccccc3)nc1-2`, the inhibition was -8.1% (inactive).

In the case of `O=C(CCCc1ccccc1)Nc1c(C(=O)Nc2ccc3c(c2)OCO3)oc2ccccc12`, the inhibition is -0.74% (inactive).

Regarding `Fc1ccc2nc(Nc3nnc(-c4cccs4)o3)sc2c1`, the inhibition is 36% (inactive). Regarding `COc1cccc(-c2nc(C(N)=O)c3[nH]c(=O)n(-c4ccccc4F)c3n2)c1`, the inhibition was -10.4% (inactive). For the molecule `Cc1ccc(NC(=O)c2oc3ccccc3c2NC(=O)c2ccc([N+](=O)[O-])cc2)cc1`, the inhibition is 3.31% (inactive).

With `COc1ccc2cc(CCNC(=O)c3ccccc3OC)c(=O)[nH]c2c1`, the inhibition is 5.57% (inactive).

Turning to `Cc1c(C(=O)O)c2cc(O)ccc2n1C`, the inhibition was 12.9% (inactive).

As to `O=C(CN1C(=O)CCC1=O)Nc1nc(-c2ccc(Cl)c(Cl)c2)cs1`, the inhibition is 0.41% (inactive). In the case of `COc1ccc(Cl)cc1NC(=O)CSc1nnc(CCC(=O)O)c(=O)n1N`, the inhibition is -10.7% (inactive). On to `O=C(Nc1nc2c(s1)CCCC2)c1coc2ccccc2c1=O`, for which the inhibition was -2.85% (inactive).

Regarding `O=C(NCc1ccc2[nH]c3c(c2c1)CCCC3)Nc1ccccc1`, the inhibition is 62.6% (inactive). Take `COc1ccc(Nc2ncnc(N)c2[N+](=O)[O-])c(OC)c1`: the inhibition was 0.53% (inactive). `Cc1ccc(-c2csc(Nc3ccc(O)c(C(=O)O)c3)n2)cc1`: the inhibition was -6.04% (inactive).

The term inhibition denotes the drop in the measured response relative to a control, in per cent. As a reminder, the CC50 is the concentration that lowers cell viability or growth by half.

The values above are taken from PubChem BioAssay AID2842 (Southern Research Institute, 2010).
